{"source": "ChEMBL document CHEMBL4513216", "about": "“Probing the Open Global Health Chemical Diversity Library for Multistage-Active Starting Points for Next-Generation Antimalarials” (ACS Infect Dis, 2020)", "note": "Among all 69,000 compounds or so, about 8,600 (12%) showed an effect of 50% or more. Many of the other results were omitted from the sample, so strong results are more common in it than they were."}
{"system": "Plasmodium berghei", "assay": "Screen against P. berghei liver stage (PbLuc), transformed with Luciferase, at 10uM", "assay_type": "functional, HepG2", "settings": "tested at 10 uM", "units": {"INHIBITION": "%"}}
{"compound": "COc1ccc(OC)c2c(C)cc(N(C)CCO)nc12", "INHIBITION": 0.897}
{"compound": "CCc1nc(C2CCCN2C(=O)c2ccc(N(C)C)nn2)no1", "note": "(stereo unspecified)", "INHIBITION": 24.295}
{"compound": "CNC(=O)C1CN(c2ccc(F)cc2)CCN1", "note": "(stereo unspecified)", "INHIBITION": 41.5}
{"compound": "Cc1noc(NS(=O)(=O)c2ccc(Cl)s2)c1C", "INHIBITION": 44.7}
{"compound": "Cc1cc(=O)n2nc(Oc3ccc(F)c(F)c3)sc2n1", "INHIBITION": 42.5}
{"compound": "COc1cc2nc(NCCNS(C)(=O)=O)cc(C)c2cc1OC", "INHIBITION": 50.3}
{"compound": "CN(C)c1ccccc1CN1CCC(N2CCCC2=O)CC1", "INHIBITION": 25.2}
{"compound": "CCN(CC)C(=O)[C@@H]1C[C@H](N)CN1c1nnc(-c2ccccc2)s1", "INHIBITION": 56.3}
{"compound": "O=C(Cn1cc(Cl)cn1)N1CCNC1=O", "INHIBITION": 45.9}
{"compound": "CNC(=O)c1cccnc1N1CCN(C/C=C/c2ccccc2)CC1", "INHIBITION": 25.1}
{"compound": "CN1CCCC1c1ccc(C(=O)N2CCc3ccccc3C2)s1", "note": "(stereo unspecified)", "INHIBITION": 66.9}
{"compound": "Cc1ccc(NC(=O)[C@H]2C[C@H](C(=O)O)CN(CC(C)C)C2)cn1", "INHIBITION": 11.2}
{"compound": "CS(=O)(=O)NCCCN1CCCC1c1cccc(Br)c1", "note": "(stereo unspecified)", "INHIBITION": -5.25}
{"compound": "CC(C)n1cnc2c1C(C(=O)N1CCCC1)N(CC1CC1)CC2", "note": "(stereo unspecified)", "INHIBITION": 13.7}
{"compound": "c1cnc(N2CCO[C@H]3CN(CC4CCC4)C[C@H]32)cn1", "INHIBITION": 62}
{"compound": "CCOc1ccccc1C(=O)Oc1cc(=O)n2cccc(C)c2n1", "INHIBITION": 4.35}
{"compound": "CC(=O)N1CCCN(C(=O)c2cnn(-c3ccccc3Cl)c2)CC1", "INHIBITION": 47}
{"compound": "Cc1ccc(-c2nc(CN3CCn4c(nnc4C4CC4)C3)co2)cc1", "INHIBITION": -25.9}
{"compound": "O=C(COc1ccccc1)N1C[C@@H]2COC[C@]2(COc2cccnc2)C1", "INHIBITION": 50.3}
{"compound": "O=C(c1cc[nH]n1)N1CCCC1c1cc(Nc2ccccn2)n[nH]1", "note": "(stereo unspecified)", "INHIBITION": -20.2}
{"compound": "Cc1nc2ncccn2c1C(=O)N1CCc2[nH]cnc2C1", "INHIBITION": 22.5}
{"compound": "CCn1c(Cn2cncn2)nnc1C1CCN(Cc2ccncc2)CC1", "INHIBITION": -22.1}
{"compound": "O=C1[C@@H]2CN(c3ncnc4[nH]ccc34)C[C@]2(C(=O)O)CN1CC1CC1", "INHIBITION": 36.6}
{"compound": "CN(C)C(=O)CNC(=O)c1ccc2ccc(N(C)CC3CC3)n2c1", "INHIBITION": 26}
{"compound": "Cn1nnc(NCc2ccc(-c3ccc(Cl)cc3)o2)n1", "INHIBITION": 49.7}
{"compound": "Cc1cc(N2CCC(n3cc(CCCO)nn3)CC2)ccn1", "INHIBITION": 41}
{"compound": "COCC(=O)NC(C)Cc1cccc(OC)c1", "note": "(stereo unspecified)", "INHIBITION": 15.5}
{"compound": "CC(C)c1nnsc1CNC(=O)C1CCCN(C(=O)N(C)C)C1", "note": "(stereo unspecified)", "INHIBITION": 53.5}
{"compound": "CC(C)=CCN1C(=O)[C@@H]2CC[C@H]1CN(c1ncccn1)C2", "INHIBITION": 12.7}
{"compound": "N#Cc1cccnc1N[C@@H]1c2ccccc2C[C@@H]1O", "INHIBITION": 22.9}
{"compound": "NC(=O)c1cccc(C2CCN(c3ncccn3)CC2)n1", "INHIBITION": 52.7}
{"compound": "O=C1NCC2(CCCN(C(=O)c3ccc4c(c3)OCCO4)CC2)O1", "note": "(stereo unspecified)", "INHIBITION": 42.6}
{"compound": "Cc1nnc(NCCc2nc3ccc(F)cc3n2C)c(C#N)c1C", "INHIBITION": 34.1}
{"compound": "c1coc(CN2CCCn3c(CN4CCOCC4)nnc3C2)c1", "INHIBITION": -4.26}
{"compound": "Cc1nn(C)c2cnn(CC(=O)NCc3cccs3)c12", "INHIBITION": 8.49}
{"compound": "CC(C)N1CC(C(=O)N2CCc3c(nc(CC4CC4)[nH]c3=O)C2)CC1=O", "note": "(stereo unspecified)", "INHIBITION": 20.6}
{"compound": "CC(C)=CCN1C[C@@H]2CC[C@H]1CN(C(=O)c1ccc3nc[nH]c3c1)C2", "INHIBITION": 10.3}
{"compound": "COCCN1CCC(CNC(=O)C2(c3cccc(C)c3)CC2)C1", "note": "(stereo unspecified)", "INHIBITION": 11.4}
{"compound": "c1ccc(C(Cn2cnnc2)N2CCOCC2)nc1", "note": "(stereo unspecified)", "INHIBITION": 70.4}
{"compound": "O=C(c1ccco1)N(CC(F)(F)F)C1CCCOC1", "note": "(stereo unspecified)", "INHIBITION": 9.16}
{"compound": "COCc1ccccc1C(=O)N1CCCC(c2cc(C)[nH]n2)C1", "note": "(stereo unspecified)", "INHIBITION": 40.9}
{"compound": "CCc1nc(C)sc1CN1CC[C@@](O)(CCOC)[C@H](C)C1", "INHIBITION": 21.8}
{"compound": "COc1cc(C2Nc3cc(Cl)ccc3C3=NCCN32)cc(OC)c1OC", "note": "(stereo unspecified)", "INHIBITION": 38.8}
{"compound": "CN(C)Cc1cnc2n1CCN(C(=O)C1CC=CC1)CC2", "INHIBITION": 36.9}
{"compound": "CN(C)CCN1C(=O)C[C@@H]2[C@@H]1CCN2S(=O)(=O)c1ccccc1", "INHIBITION": -71.3}
{"compound": "Cc1cc(C2CCC2)nc(N2CCN(Cc3nccn3C)CC2)n1", "INHIBITION": 84.1}
{"compound": "Cc1noc(C)c1C(=O)NCc1ccc(N2CCOCC2)nc1", "INHIBITION": 5.03}
{"compound": "COCC(=O)N1CCC2(CC1)CN(c1ccccn1)CCO2", "INHIBITION": 62.5}
{"compound": "O=C1NC(c2ccccc2)=N[C@@]12CC[C@@H]1CN(Cc3cccnc3)C[C@@H]12", "INHIBITION": 33}
{"compound": "COCC(=O)Nc1ccc(N2CCC(OC)CC2)c(C(F)(F)F)c1", "INHIBITION": 30.3}
{"compound": "Cc1ccccc1OCCN1CCn2c(C)nnc2C1", "INHIBITION": 27.6}
{"compound": "COCCN1CCc2ccc(=O)n(Cc3csc(C)n3)c2CC1", "INHIBITION": -15.3}
{"compound": "CNC(=O)c1cccnc1N1CCC(Oc2ccc(F)cc2)CC1", "INHIBITION": 93.6}
{"compound": "Cn1nc2c(cc1=O)CN(CCOc1ccccc1C#N)CC2", "INHIBITION": 74.8}
{"compound": "CCC(CN1CCCC1)n1cncc1-c1cnn(Cc2ccccc2)c1", "note": "(stereo unspecified)", "INHIBITION": 3.5}
{"compound": "Cc1nc(C)n(CC2CN(Cc3cccs3)Cc3nccn3C2)n1", "note": "(stereo unspecified)", "INHIBITION": 47.4}
{"compound": "Cc1nc(CN2CCC3(CCCO3)CC2)c2ccccn12", "INHIBITION": 53.6}
{"compound": "c1cncc(OCC2CN(Cc3ccsc3)Cc3nccn3C2)c1", "note": "(stereo unspecified)", "INHIBITION": 39.2}
{"compound": "O=C(C[C@@H]1COC[C@H]2CN(C(=O)c3cccnc3)C[C@@H]12)N1CCOCC1", "INHIBITION": -81.1}
{"compound": "CN1CCCC[C@@H]2[C@H]1[C@@H](c1ccccc1)CCN2S(=O)(=O)N1CCCC1", "INHIBITION": 61.7}
{"compound": "O=C(N[C@@H]1CN(CCc2ccc(F)cc2)C[C@H]1O)c1cscn1", "INHIBITION": 54.5}
{"compound": "CC(C)NC(=O)C1CN(C(=O)c2ccccc2)CC12CCOCC2", "note": "(stereo unspecified)", "INHIBITION": 29.9}
{"compound": "CC(=O)N1CC2(CCNCC2)c2cc(Cl)ccc21", "INHIBITION": 14.9}
{"compound": "Cc1cnn(CC(C)NCC(=O)NCCOc2ccccc2)c1", "note": "(stereo unspecified)", "INHIBITION": -0.96}
{"compound": "O=C(C[C@@H]1COC[C@H]2CN(C3CCCC3)C[C@@H]12)NCc1cccnc1", "INHIBITION": 20.6}
{"compound": "Cc1cc(C)n(C2CN(CC(=O)NC(C3CC3)C3CC3)C2)n1", "INHIBITION": 17.4}
{"compound": "CC(C)N1CC[C@H](c2nc3ccc(C(F)(F)F)cc3[nH]2)C1", "INHIBITION": 30.3}
{"compound": "O=C(c1cccnc1)N1CCOC(Cc2ccccc2Cl)C1", "note": "(stereo unspecified)", "INHIBITION": 0.55}
{"compound": "COC1(CNC(=O)c2ccc(F)c(F)c2)CCSC1", "note": "(stereo unspecified)", "INHIBITION": 29.6}
{"compound": "COCC1CC2(CCN(C(=O)c3occc3C)CC2)CN1C(C)C", "note": "(stereo unspecified)", "INHIBITION": 18.4}
{"compound": "CCOc1ccc(C(=O)CCC(=O)NCCc2nncn2CC)cc1C", "INHIBITION": 15}
